Sampled rows, rich in hits. Any-hit rate of the full collection: about 15%.
DT40 TDP1 no CPT: qHTS for Inhibitors of human tyrosyl-DNA phosphodiesterase 1 (TDP1): qHTS in cells in absence of CPT; DT40 Tdp1-/- hTDP1 cells, no CPT, ATP luminescence, 48 h; Potency, µM (titrated, usually from 46.2 µM), actives largely listed as inhibitors; 420,000 compounds, 15% hits; AID 686978, 2013; also: nearly all actives have a fitted effect of over 55% in size
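Growth of hTDP1-complemented DT40 Tdp1-knockout cells is measured by ATP luminescence after at least 48 hr compound exposure at 37 °C, with DMSO substituting for the 20 nM CPT used in the parallel screen.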
TDP1 cell CPT: growth inhibition of DT40 Tdp1-/-;hTDP1 cells with camptothecin (screen for TDP1 inhibitors) | chicken DT40 Tdp1-/-;hTDP1 cells + 20 nM CPT, ATP luminescence, 48 h | AID 686979 | 420,000 compounds, 12% hits | Potency, µM (series often up to 46.2 µM), actives largely listed as inhibitors; also: nearly all actives have a fitted effect of over 55% in size
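Chicken DT40 Tdp1-/- cells complemented with human TDP1, 400 cells/well, exposed to compounds plus 20 nM camptothecin for at least 48 h at 37 C; viability read as ATP content by CellTiter-Glo luminescence.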
VP16 counter: Gal4-VP16 reporter inhibition counter-screen; Potency, µM (top dose mostly 53.6 µM), usual class: inhibitors; 310,000 compounds, 3.5% hits; Drosophila S2 Gal4-VP16 UAS-luciferase, luminescence, 20 h;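 also: Gal4-VP16 expression switched on by copper sulfate through the metallothionein promoter; nearly all actives have a fitted effect of over 50% in size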
12-LOX inh: ALOX12 (human) lipoxygenase inhibition. P18054. purified 12hLO, xylenol orange hydroperoxide absorbance. Potency, µM (highest dose often 108 µM), most hits filed as inhibitors. 580,000 compounds, 1.1% hits. AID 1671190
Target sequence (P18054 whole entry, looked up): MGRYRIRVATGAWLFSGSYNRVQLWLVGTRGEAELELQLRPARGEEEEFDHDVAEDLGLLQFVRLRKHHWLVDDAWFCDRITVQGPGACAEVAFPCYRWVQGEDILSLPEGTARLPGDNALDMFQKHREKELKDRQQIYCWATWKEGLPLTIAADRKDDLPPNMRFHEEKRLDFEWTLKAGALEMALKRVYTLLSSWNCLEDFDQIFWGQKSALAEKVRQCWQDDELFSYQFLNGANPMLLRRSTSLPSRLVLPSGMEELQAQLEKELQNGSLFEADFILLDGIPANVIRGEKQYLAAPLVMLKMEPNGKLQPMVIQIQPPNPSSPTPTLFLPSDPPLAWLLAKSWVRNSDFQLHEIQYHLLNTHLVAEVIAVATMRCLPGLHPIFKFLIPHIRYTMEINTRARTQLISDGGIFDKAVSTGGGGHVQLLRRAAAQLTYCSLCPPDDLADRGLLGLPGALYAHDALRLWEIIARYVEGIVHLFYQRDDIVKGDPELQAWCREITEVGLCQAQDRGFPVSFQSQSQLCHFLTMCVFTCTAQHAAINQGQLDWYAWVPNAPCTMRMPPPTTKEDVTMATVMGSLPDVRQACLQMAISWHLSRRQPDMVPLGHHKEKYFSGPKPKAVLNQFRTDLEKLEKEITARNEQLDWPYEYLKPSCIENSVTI
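Hydroperoxide product was detected by ferrous iron/xylenol orange as the 573 to 405 nm absorbance ratio. Arachidonic acid at 40 uM (final) was turned over for 30 min at room temperature by 150 nM human 12hLO, pH 7.0 Hepes buffer, after 15 min compound preincubation.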
RORgamma inh: inhibitors of mouse ROR gamma transcriptional activity | 310,000 compounds, 5.4% hits | Potency, µM (doses to about 53.6 µM), most hits filed as inhibitors | Drosophila S2 Gal4-RORgamma UAS-luciferase reporter, 20 h | AID 2551 | P51450; also: nearly all actives have a fitted effect of over 60% in size
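A Gal4/UAS one-hybrid system in insect cells: metallothionein-promoter Gal4–ROR gamma fusion plus Photinus luciferase reporter. Copper sulfate 700 uM final, 20 hr ambient incubation, luminescent detection after 10 min with reagent.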
ELG1 repair inh: blocks ELG1-dependent DNA repair in HEK293T cells; HEK293T ELG1-luciferase reporter, luminescence, 16 h; DNA damage induced by 5-fluorouridine; Potency, µM (top dose mostly 46.1 µM), usual class: inhibitors; 330,000 compounds, 2.3% hits; AID 504467; also: nearly all actives have a fitted effect of over 55% in size
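Cells (2,000 per well) received 5-fluorouridine plus test compound or DMSO and were incubated 16 hr at 37 °C, 5% CO2. Luciferase activity was read by luminescence 30 min after ONE-Glo addition; signal suppression marked inhibition of damage-induced ELG1 function.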
Each line names hits and unclear results; the compound was inactive in the other large screens. Calls follow the shape of the dose curve; as a rule, active = well fitted curve in the direction sought with a large enough effect; inconclusive = small, poorly fitted or top-dose-only effect, or another doubt; inactive = no such curve, though single readings can be large; an effect the other way counts as inactive or inconclusive.

COc1ccccc1N=NC1C(=O)N(C(N)=S)N=C1C (configuration not stated)	DT40 TDP1 no CPT inconclusive, VP16 counter 3.2µM, RORgamma inh inconclusive
COc1ccc(CCNc2cc(N3CCN(C(=O)c4ccc(C)cc4)CC3)ccc2[N+](=O)[O-])cc1OC	RORgamma inh inconclusive, ELG1 repair inh 2.06µM (no result: DT40 TDP1 no CPT, TDP1 cell CPT, 12-LOX inh)
COC(=O)[C@H](CC(C)C)N(Cc1cn(Cc2ccc(C)cc2)nn1)S(=O)(=O)c1ccccc1Br	12-LOX inh 8.91µM (no result: DT40 TDP1 no CPT, TDP1 cell CPT, VP16 counter, RORgamma inh, ELG1 repair inh)
CN1C[C@H](NC2CCOCC2)CCC[C@@H](C(=O)NCc2cc(F)cc(F)c2)CC1=O	none (no result: DT40 TDP1 no CPT, TDP1 cell CPT, VP16 counter, RORgamma inh, ELG1 repair inh)
Cc1ccc2[nH]c(=O)c(CN(Cc3cccs3)C(=S)NCc3ccco3)cc2c1	DT40 TDP1 no CPT 16µM, TDP1 cell CPT inconclusive, 12-LOX inh inconclusive, RORgamma inh inconclusive, ELG1 repair inh inconclusive
COc1ccc2cc3cc(C(=O)NCc4ccc5c(c4)OCO5)oc3nc2c1	12-LOX inh inconclusive
CC(NC(=S)Nc1c(Br)cccc1OC(F)F)C(C)(C)C (configuration not stated)	DT40 TDP1 no CPT inconclusive, TDP1 cell CPT inconclusive, VP16 counter inconclusive, 12-LOX inh inconclusive, RORgamma inh 10µM
CS(=O)(=O)N1CCCC1c1noc(CCC(=O)NC2CC2)n1 (configuration not stated)	none (no result: DT40 TDP1 no CPT, TDP1 cell CPT, VP16 counter, RORgamma inh, ELG1 repair inh)
O=C(c1ccc(C(F)(F)F)cc1)N1CCCC2(CN[S+](=O)([O-])c3ccccc3N2)C1 (configuration not stated)	none (no result: DT40 TDP1 no CPT, TDP1 cell CPT, VP16 counter, RORgamma inh, ELG1 repair inh)
CN1CCCN(CC(=O)N2C[C@H](NS(C)(=O)=O)[C@@H](C3CC3)C2)CC1	none (no result: DT40 TDP1 no CPT, TDP1 cell CPT, VP16 counter, RORgamma inh, ELG1 repair inh)
Cc1cccc(N2CCN(CCNC(=O)C3COc4ccccc4C3)CC2)c1C (configuration not stated)	DT40 TDP1 no CPT 23µM, TDP1 cell CPT inconclusive (no result: VP16 counter, RORgamma inh, ELG1 repair inh)
CCc1ccc(-n2c(=O)c3c4c(sc3n(Cc3cc(=O)n5c(C)cccc5n3)c2=O)CCC4)cc1	DT40 TDP1 no CPT 11.6µM, TDP1 cell CPT inconclusive (no result: VP16 counter, RORgamma inh, ELG1 repair inh)
CCn1c(=O)cc(SCC(=O)NCCc2cc(OC)ccc2OC)c2ccccc21	DT40 TDP1 no CPT 21µM, TDP1 cell CPT 21µM (no result: VP16 counter, RORgamma inh, ELG1 repair inh)
CN(C)c1ccc(C=O)cc1	none (no result: VP16 counter, RORgamma inh, ELG1 repair inh)
CCN1CCN(c2ncc(C(=O)OC)c3ccccc23)CC1	none (no result: DT40 TDP1 no CPT, TDP1 cell CPT, VP16 counter, RORgamma inh, ELG1 repair inh)
CCOC(=O)c1ccc(Oc2coc3cc(OCc4ccc(C)cc4)ccc3c2=O)cc1	none (no result: DT40 TDP1 no CPT, TDP1 cell CPT, VP16 counter, RORgamma inh, ELG1 repair inh)
CCn1c(C(=O)NCCc2ccco2)cc2cc(S(=O)(=O)N(C)C)ccc21	none (no result: DT40 TDP1 no CPT, TDP1 cell CPT, VP16 counter, RORgamma inh, ELG1 repair inh)
COc1cccc2cc(-c3cc(=O)oc4c(C)c(C)ccc34)oc12	none (no result: DT40 TDP1 no CPT, TDP1 cell CPT, VP16 counter, RORgamma inh, ELG1 repair inh)
Cc1ccc(C)c(N2CCN(C(=O)CN3C(=O)CSc4c3c(C)nn4-c3ccccc3)CC2)c1	DT40 TDP1 no CPT 26µM, TDP1 cell CPT 18µM (no result: VP16 counter, RORgamma inh, ELG1 repair inh)
CCOc1c(Br)cc(C(=O)OC(C)C(=O)c2ccc(F)c(F)c2)cc1OC (configuration not stated)	none (no result: DT40 TDP1 no CPT, TDP1 cell CPT, VP16 counter, RORgamma inh, ELG1 repair inh)
Cc1ccccc1OCC(O)CNC1CCC(NCC(O)COc2ccccc2C)CC1 (configuration not stated)	DT40 TDP1 no CPT 2.3µM, TDP1 cell CPT 3.7µM, VP16 counter inconclusive, 12-LOX inh inconclusive, RORgamma inh inconclusive, ELG1 repair inh inconclusive
CCCCCCn1nc(C(=O)Nc2nc(-c3ccc(NC(C)=O)cc3)cs2)c2ccccc2c1=O	none (no result: DT40 TDP1 no CPT, TDP1 cell CPT, VP16 counter, RORgamma inh, ELG1 repair inh)
CCn1c2ccccc2c2cc(NC(=O)c3cccc([N+](=O)[O-])c3)ccc21	DT40 TDP1 no CPT 20.6µM, TDP1 cell CPT 20.6µM
COc1ccc2cc3cc(C(=O)NCC4COc5ccccc5O4)oc3nc2c1 (configuration not stated)	DT40 TDP1 no CPT 16.4µM, TDP1 cell CPT inconclusive, ELG1 repair inh inconclusive
Cn1c(=O)c([N+](=O)[O-])c(N2CCN(Cc3ccc4c(c3)OCO4)CC2)c2ccccc21	DT40 TDP1 no CPT 8.2µM, TDP1 cell CPT 13µM, ELG1 repair inh inconclusive
CCc1ccccc1OC[C@@H](O)CN[C@H]1CCCc2ccccc21	DT40 TDP1 no CPT 6µM, TDP1 cell CPT 16µM, VP16 counter 14µM, 12-LOX inh inconclusive, RORgamma inh 7.1µM
CC1=NN(C(N)=S)C(=O)C1N=Nc1ccccc1C(=O)O (configuration not stated)	none
COc1ccc(CNC(=O)CC[C@H]2CNC(=O)[C@@H]3[C@@H](CCN3Cc3ccc(C(=O)O)cc3)N2C)cc1	none (no result: DT40 TDP1 no CPT, TDP1 cell CPT, VP16 counter, RORgamma inh, ELG1 repair inh)

Screens: PubChem, National Center for Advancing Translational Sciences (NCATS)
